Outcome data for 33 compounds are collected here from PubChem BioAssay AID1224852 (National Center for Advancing Translational Sciences (NCATS), 2016).

Inconclusive results are not listed. The source made the active and inactive calls. Calls come from the whole dose curve; as a rule, active = well fitted curve in the direction sought with a large enough effect (not every such curve was filed as active); inconclusive = small, poorly fitted or top-dose-only effect, or effect the other way, or another doubt; inactive = no such curve, though single readings can be large or run the other way.

The nature of this assay: Cell viability assay for measurement of the protective activity of small molecules against cell death caused by Zika virus infection in human neural progenitor cells (hNPCs). The settings on record: hNPC ZIKV-induced death protection, ATP luminescence, 72 h; series mostly up to 46.1 µM. In a few lines: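 Luminescent ATP content after 72 h ZIKV infection (2 FFU/cell) of hNPCs, compounds added 1 h before virus. Protection expressed as percent inhibition of the infection-induced drop in cell viability.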
On to `c1ccc(CCNc2nc(-c3ccccc3)cs2)cc1`, for which the result was inactive.

Regarding `Nc1ccc2c(c1)CN1C(=O)c3ccccc3C1=N2`, the outcome was inactive.

Take `Cc1ccc(O)c(-n2nc3ccccc3n2)c1`: the call was inactive.

As for `CNC1[C@H](O)C(O[C@@H]2C(O)C(O[C@H]3O[C@H]([C@@H](C)NC)CC[C@H]3N)[C@@H](N)C[C@H]2N)OC[C@]1(C)O` (stereo partly drawn), the compound was called inactive.

Regarding `CCOCCOC(=O)/C=C/c1ccc(OC)cc1`, the compound was classed as inactive.

For `N#C/C(=C\c1ccc(O)c(O)c1)C(=O)Nc1ccccc1`, the outcome was inactive.

As to `[O-][n+]1ccccc1SSc1cccc[n+]1[O-]`, the compound was classed as inactive.

As to `COc1cccc(-c2ccc(NC(=O)C3=C(C(=O)O)CCC3)c(F)c2)c1`, the compound was called inactive.

Turning to `CC[C@@]1(O)C[C@H](O[C@H]2C[C@H](N(C)C)[C@H](O[C@H]3C[C@H](O)[C@H](O[C@H]4CCC(=O)[C@H](C)O4)[C@H](C)O3)[C@H](C)O2)c2c(cc3c(c2O)C(=O)c2c(O)cccc2C3=O)[C@@H]1C(=O)OC`, the result was inactive.

For the compound `O=C(CS)Nc1ccccc1`, the outcome was inactive.

`C=C1C(=O)[C@@]23C(CC[C@@H]1[C@H]2O)[C@@]12CO[C@]3(O)[C@@H](O)[C@@H]1C(C)(C)CC[C@@H]2O` (stereo partly drawn): the outcome was inactive.

Take `COc1ccnc2c1CCCCC2S(=O)c1nc2ccccc2[nH]1` (stereo not drawn): the compound was called inactive.

With `C/C(=N\O)c1ccc(OCC(=O)N2CCCCC2)cc1`, the outcome was inactive.

Turning to `COc1ccc(CC2=NN3C([C@@H](CCc4ccccc4)[C@@H](C)O)=NC(C)C3C(=O)N2)cc1OC` (stereo partly drawn), the result was inactive.

As to `O=c1cc(-c2ccccc2)oc2cc(O)cc(O)c12`, the result was inactive.

As to `O=C(Nc1ccc(C(=O)O)c(O)c1)c1ccccc1`, the compound was called inactive.

As to `CCCCCCOc1ccccc1C(N)=O`, the compound was called inactive.

As to `O=C(Nc1ccc([N+](=O)[O-])cc1Cl)c1cc(Cl)ccc1O`, the compound was classed as inactive.

As to `C=CCCCCCCCCC(=O)O`, the result was inactive.

Regarding `O=C(Nc1ccc(OC(F)(F)F)cc1)c1sccc1NCc1ccnc2ccccc12`, the outcome was inactive.

`O=C(O)c1cc([N+](=O)[O-])ccc1NCCCc1ccccc1`: the call was inactive.

Consider `Cc1c(NC(=O)c2ccc(C(C)(C)C)cc2)cccc1-c1cn(C)c(=O)c(Nc2ccc(C(=O)N3CCOCC3)cc2)n1`, for which the call was inactive.

Take `COCCn1c2c([n+](Cc3cnccn3)c1C)C(=O)c1ccccc1C2=O`: the compound was classed as inactive.

In the case of `COc1cc(NC(C)CCCN)c2ncccc2c1` (stereo not drawn), the compound was called inactive.

For the compound `CC1(C)OC2=C(C(=O)c3ccccc3C2=O)[C@H](NCc2ccccc2)[C@H]1O`, the compound was called inactive.

Consider `CCCCCCCC/C=C/C(=O)O`, for which the result was inactive.

For `O=C(O)[C@H](CC(=O)N1C[C@@H]2CCCC[C@H]2C1)Cc1ccccc1`, the result was inactive.

In the case of `COc1ccc(/C=C/C(=O)Nc2ccccc2C(=O)O)cc1OC`, the call was inactive.

Turning to `Cc1c(N)c(=O)n(-c2ccccc2)n1C`, the compound was classed as inactive.

Regarding `O=c1c2ccccc2nc2n1CCc1c-2[nH]c2ccccc12`, the call was inactive.

As for `Cc1ccc(O)c(N=Nc2ccccc2)n1`, the compound was classed as inactive.

As for `CCN1/C(=C/C=C/c2sc3ccccc3[n+]2CC)Sc2ccccc21`, the outcome was inactive.

In the case of `CN1CC(=O)N/C1=N/C(=O)Nc1cccc(Cl)c1`, the result was inactive.
